Assay results: PubChem BioAssay (NCI)
“And” between values parts separate entries of the source, which are not always exact repeats. Identical values can stand only once. Compounds without any hit were thinned out: in the full panel of roughly 83,000, 20% have a hit.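 Cells were grown in 96-well plates and exposed to the test compound at a single concentration for 48 hours; results are reported as percent growth, with values below 10 considered active.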 The source made the active and inactive calls.

Key:
Experiment in all cases: NCI-60 one-dose screen, 48 h (100 = growth as untreated, 0 = no growth, -100 = all killed)
Conditions in all cases: 10 µM unless noted
NCI-H23 lung = tested on: NCI-H23 lung
NCI-H226 lung = tested on: NCI-H226 lung
NCI-H322M lung = tested on: NCI-H322M lung
HOP-62 NSCLC = tested on: HOP-62 NSCLC
NCI-H460 lung = tested on: NCI-H460 lung
HOP-92 NSCLC = tested on: HOP-92 NSCLC
NCI-H522 lung = tested on: NCI-H522 lung
A549/ATCC NSCLC = tested on: A549/ATCC NSCLC
786-0 renal = tested on: 786-0 renal
COLO 205 colon = tested on: COLO 205 colon
DU-145 prostate = tested on: DU-145 prostate
K-562 leukemia = tested on: K-562 leukemia
MALME-3M melanoma = tested on: MALME-3M melanoma
MDA-MB-231 breast = tested on: MDA-MB-231 breast
RXF 393 renal = tested on: RXF 393 renal
SF-268 CNS = tested on: SF-268 CNS
SF-295 CNS = tested on: SF-295 CNS
SF-539 CNS = tested on: SF-539 CNS
UACC-257 melanoma = tested on: UACC-257 melanoma
M14 melanoma = tested on: M14 melanoma

Row | SMILES | growth (NCI-H23 lung) | growth (NCI-H226 lung) | growth (NCI-H322M lung) | growth (HOP-62 NSCLC) | growth (NCI-H460 lung) | growth (HOP-92 NSCLC) | growth (NCI-H522 lung) | growth (A549/ATCC NSCLC) | growth (786-0 renal) | growth (COLO 205 colon) | growth (DU-145 prostate) | growth (K-562 leukemia) | growth (MALME-3M melanoma) | growth (MDA-MB-231 breast) | growth (RXF 393 renal) | growth (SF-268 CNS) | growth (SF-295 CNS) | growth (SF-539 CNS) | growth (UACC-257 melanoma) | growth (M14 melanoma)
1 | CC(C)c1cccc(C(C)C)c1O | 97% (inactive) and 103% (inactive) | 107% (inactive) and 103% (inactive) | 99.6% (inactive) and 93% (inactive) | 111% (inactive) and 110% (inactive) | 117% (inactive) and 101% (inactive) | 100% (inactive) | 98% (inactive) | 93.1% (inactive) and 75.5% (inactive) | 108% (inactive) | 116% (inactive) and 111% (inactive) | 109% (inactive) and 116% (inactive) | 92.8% (inactive) and 104% (inactive) | 95.7% (inactive) and 91.8% (inactive) | 114% (inactive) and 107% (inactive) | 109% (inactive) | 110% (inactive) and 97.7% (inactive) | 101% (inactive) and 103% (inactive) | 115% (inactive) and 97.4% (inactive) | 100% (inactive) | 109% (inactive) and 111% (inactive)
2 | Oc1ccccc1C=NCCN=Cc1ccccc1O | 99.8% (inactive) | 99.5% (inactive) | 97.5% (inactive) | 96.9% (inactive) | 107% (inactive) | 99.6% (inactive) | 92.3% (inactive) | 98.7% (inactive) | 106% (inactive) | 118% (inactive) | 108% (inactive) | 112% (inactive) | 113% (inactive) | 101% (inactive) | 109% (inactive) | 97% (inactive) | 101% (inactive) | 106% (inactive) | 96.4% (inactive) | 102% (inactive)
3 | C[C@]12C[C@H](c3ccoc3)OC(=O)[C@H]1CC[C@@]1(C)[C@@H]2[C@H]2C=C[C@]1(O)C(=O)O2 | 102% (inactive) | 101% (inactive) | 79.1% (inactive) | 104% (inactive) | 108% (inactive) | 81.3% (inactive) | 68.1% (inactive) | 84.5% (inactive) | 91.9% (inactive) | 104% (inactive) | 109% (inactive) | 76.9% (inactive) | 101% (inactive) | 102% (inactive) | 102% (inactive) | 98.3% (inactive) | 91.1% (inactive) | 92.4% (inactive) | 86.2% (inactive) | 87.6% (inactive)
4 | CCN(CC)CCn1c(=O)n(C)c2ccccc21 | 97.4% (inactive) | 102% (inactive) | 106% (inactive) | 107% (inactive) | 106% (inactive) | 93.7% (inactive) | 108% (inactive) | 105% (inactive) | 111% (inactive) | 109% (inactive) | 109% (inactive) | 103% (inactive) | 103% (inactive) | 119% (inactive) | 106% (inactive) | 101% (inactive) | 111% (inactive) | 98.1% (inactive) | 97.5% (inactive) | 108% (inactive)
5 | CN(C)c1ccc(N)cc1 | 96.6% (inactive) and 10.7% (inactive) | 101% (inactive) and 82.3% (inactive) | 95.3% (inactive) and 111% (inactive) | 93.7% (inactive) and 47.1% (inactive) | 103% (inactive) and 54.2% (inactive) | 98.1% (inactive) and 41.6% (inactive) | 85.1% (inactive) | 97.2% (inactive) and 33.1% (inactive) | 109% (inactive) | 103% (inactive) and 43.1% (inactive) | 113% (inactive) and 58.4% (inactive) | 83.7% (inactive) and 44.9% (inactive) | 115% (inactive) and 95.7% (inactive) | 88% (inactive) and 58.6% (inactive) | 109% (inactive) and 84.7% (inactive) | 97.9% (inactive) and 65.8% (inactive) | 110% (inactive) and 59.9% (inactive) | 104% (inactive) and 67% (inactive) | 92.5% (inactive) and 4.45% (active) | 101% (inactive)
6 | COC1C(O)CC(OC2CC(Oc3cc4cc5c(c(O)c4c(O)c3C)C(=O)[C@@H](OC3CC(OC4CC(OC6CC(C)(O)C(OC(C)=O)C(C)O6)C(O)C(C)O4)C(O)C(C)O3)[C@H]([C@H](OC)C(=O)[C@@H](O)[C@@H](C)O)C5)OC(C)C2OC(C)=O)OC1C (some centres undefined) | -44.1% (active) | -10.6% (active) | -2.53% (active) | -11.7% (active) | -25.7% (active) | -19.7% (active) | -50.6% (active) | -64.2% (active) | 1.26% (active) | -57.6% (active) | -18.3% (active) | -14.9% (active) | -91.6% (active) | -8.36% (active) | -49.6% (active) | -10.5% (active) | -16.2% (active) | -73.9% (active) | -31.7% (active) | -86.3% (active)
7 | C[C@]12CC[C@H]3[C@@H](CC=C4c5nc(-c6ccc(Br)cc6)sc5CC[C@@]43C)[C@@H]1CC[C@@H]2O | 88.4% (inactive) | 100% (inactive) | 94.7% (inactive) | 106% (inactive) | 106% (inactive) | 130% (inactive) | 97.5% (inactive) | 106% (inactive) | 45% (inactive) | 119% (inactive) | 108% (inactive) | 76.7% (inactive) | 103% (inactive) | 89.5% (inactive) | 3.87% (active) | 90.2% (inactive) | 63.5% (inactive) | 9.53% (active) | 114% (inactive) | 90.5% (inactive)
8 | O=C(Cc1ccccc1)c1ccccc1 | 94.5% (inactive) | 102% (inactive) | 103% (inactive) | 98.5% (inactive) | 98.9% (inactive) | 88.1% (inactive) | 103% (inactive) | 107% (inactive) | 102% (inactive) | 102% (inactive) | 105% (inactive) | 104% (inactive) | 98.7% (inactive) | 110% (inactive) | 103% (inactive) | 103% (inactive) | 112% (inactive) | 98.8% (inactive) | 98% (inactive) | 107% (inactive)
9 | CCCC[C@H]1C(=O)O[C@H](C)[C@H](NC(=O)c2cccc(NC=O)c2O)C(=O)O[C@@H](C)[C@@H]1OC(=O)CC(C)C | 42% (inactive) | 44.1% (inactive) | 66.3% (inactive) | 48.4% (inactive) | 19.9% (inactive) | 32.9% (inactive) | 51.2% (inactive) | 11.5% (inactive) | 44.8% (inactive) | 42.2% (inactive) | 85.9% (inactive) | 26.4% (inactive) | 44% (inactive) | 58.7% (inactive) | 6.91% (active) | 46.6% (inactive) | 9.04% (active) | 39.3% (inactive) | 42.8% (inactive) | 
10 | CCC(=O)C(CC(C)N1CCCCCC1)(c1ccccc1)c1ccccc1 (centres undefined) | 91.6% (inactive) | 92.6% (inactive) | 84.7% (inactive) | 85.6% (inactive) | 103% (inactive) | 65.9% (inactive) | 83% (inactive) | 87.8% (inactive) | 87.4% (inactive) | 93% (inactive) | 102% (inactive) | 82.6% (inactive) | 93.6% (inactive) | 92.4% (inactive) | 129% (inactive) | 104% (inactive) | 89.7% (inactive) | 98.6% (inactive) | 100% (inactive) | 98.1% (inactive)
11 | CC[CH2][Sn]([Cl])([Cl])[CH2]CC.Oc1ccccc1C=NCCN=Cc1ccccc1O | 56.4% (inactive) and 34.2% (inactive) | 11% (inactive) and 17.4% (inactive) | 105% (inactive) and 92.4% (inactive) | 103% (inactive) and 83.8% (inactive) | 110% (inactive) and 90.5% (inactive) | 40% (inactive) and 29.2% (inactive) | -87.6% (active) and -83.2% (active) | 103% (inactive) and 92.3% (inactive) | 65.2% (inactive) and 59.1% (inactive) | 50.6% (inactive) and -12.1% (active) | 81.3% (inactive) and 76.9% (inactive) | 4.37% (active) and -23.9% (active) | 4.96% (active) and -43.8% (active) | 38.7% (inactive) and 28.5% (inactive) | 51.7% (inactive) and 1.58% (active) | 49.7% (inactive) and 20.3% (inactive) | 93.2% (inactive) | 59.9% (inactive) and 37.8% (inactive) | 51.4% (inactive) and 5.28% (active) | 69.6% (inactive) and 39% (inactive)
12 | CCCCCCCCCCCCCCCCCCn1cc[n+](C)c1 | -48.9% (active) and -44.3% (active) | -54% (active) and -61.7% (active) | 5.3% (active) and 6.16% (active) | -58.6% (active) and -74.1% (active) | -62.9% (active) and -51.3% (active) | -51.3% (active) and -66.2% (active) | -74.9% (active) and -74.3% (active) | -15.2% (active) and -47.2% (active) | -74.9% (active) and -81.7% (active) | 1.82% (active) and -47.3% (active) | -54% (active) and -62.3% (active) | 28.3% (inactive) and 17.9% (inactive) | -33.7% (active) and -30.7% (active) | -66.2% (active) and -80.2% (active) | -28.3% (active) and -62.1% (active) | -45.4% (active) and -45.3% (active) | -10.4% (active) and -21.5% (active) | -85.2% (active) and -82.9% (active) | -38% (active) and -47.9% (active) | -62.4% (active) and -49.9% (active)
13 | COc1cc(C2C3=C(CCCC3=O)N(CCO)c3cc4c(cc32)CCC4)cc(OC)c1OC (centres undefined) | 80.8% (inactive) | 103% (inactive) | 75.1% (inactive) | 92.6% (inactive) | 36.4% (inactive) | 76% (inactive) | 62.7% (inactive) | 58.9% (inactive) | 84.6% (inactive) | 74% (inactive) | 94.1% (inactive) | 78.7% (inactive) | 93.1% (inactive) | 82.1% (inactive) | 100% (inactive) | 90.4% (inactive) | 99.9% (inactive) | 106% (inactive) | 67.2% (inactive) | 98% (inactive)
